The panel holds about 79,000 compounds, 15% with a hit somewhere; the sample as a whole holds those more often. Activity calls are given as the source filed them. Rule as the data show it: active = growth inhibition above about 70%; inactive = the rest.
Experiments:
[1] = NCI Yeast Anticancer Drug Screen. Data for the rad52 strain (AID 147);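 also: 0% = growth of vehicle-treated control cultures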; conditions: S. cerevisiae rad52 mutant growth inhibition, active compounds read high
Procedure, shortened: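 Read-out: growth inhibition versus vehicle-treated controls. Cells were a DNA repair-deficient yeast strain treated with compounds.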

[2] = NCI Yeast Anticancer Drug Screen. Data for the wt1 strain (AID 149);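 also: 0% = growth of vehicle-treated wt1 cultures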; conditions: S. cerevisiae wt1 strain (SPY 50644) growth inhibition, active compounds read high
Procedure, shortened: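 Each compound is tested on wt1 yeast and the loss of growth versus vehicle gives the inhibition value.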

[3] = NCI Yeast Anticancer Drug Screen. Data for the rad50EPP+ strain (AID 151);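 also: 0% = growth of vehicle-treated control cultures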; conditions: S. cerevisiae rad50 mutant strain, active compounds read high
Procedure, shortened: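 Growth inhibition read against vehicle controls in rad50EPP+ yeast, a strain altered in DNA damage repair, after compound exposure.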

[4] = NCI Yeast Anticancer Drug Screen. Data for the mgt1 strain (AID 153); conditions: S. cerevisiae mgt1 mutant growth inhibition, active compounds read high
Procedure, shortened: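 mgt1 yeast grown with test compound; read-out is growth inhibition versus vehicle-treated cultures.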

[5] = NCI Yeast Anticancer Drug Screen. Data for the rad50 strain (AID 155);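 also: 0% = growth of vehicle-only cultures of the same strain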; conditions: S. cerevisiae rad50 strain growth inhibition, active compounds read high
Procedure, shortened: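 Vehicle-treated cultures provide the reference for the growth inhibition reported for compound-exposed, repair-deficient yeast.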

[6] = NCI Yeast Anticancer Drug Screen. Data for the mec2-1 strain (AID 157); conditions: S. cerevisiae mec2-1 strain, active compounds read high
Procedure, shortened: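 Yeast mec2-1 mutant treated with compound. Readout: growth inhibition vs vehicle controls.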

[7] = NCI Yeast Anticancer Drug Screen. Data for the rad14 strain (AID 159);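 also: 0% = growth of vehicle-treated control cultures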; conditions: S. cerevisiae rad14 strain growth inhibition, active compounds read high
Procedure, shortened: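 Inhibition of growth is reported for a repair-deficient yeast mutant following compound treatment, calculated relative to cultures that received vehicle.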

[8] = at 5.0 µM (retest, dose inferred, filed as 0.5)
[9] = at 50.0 µM (retest, dose inferred, filed as 5.0)

Measured: growth inhibition

O=[N+]([O-])c1cc(S(=O)(=O)Nc2ccccc2)ccc1Cl
inactive: [1]; at 1.2 µM 2% | [1]; at 3.7 µM 6% | [1]; at 11.0 µM 15% | [2]; at 1.2 µM -20% | [2]; at 3.7 µM -20% | [2]; at 11.0 µM 0% | [3]; at 1.2 µM 14% | [3]; at 3.7 µM 6% | [3]; at 11.0 µM 1% | [3]; at 33.0 µM 20% | [3]; at 100.0 µM 48% | [4]; at 1.2 µM 15% | [4]; at 3.7 µM 3% | [4]; at 11.0 µM 30% | [5]; at 1.2 µM -7% | [5]; at 3.7 µM 3% | [5]; [8] 34% | [5]; at 11.0 µM 19% | [6]; at 1.2 µM -10% | [6]; at 3.7 µM -5% | [6]; [8] 42% | [6]; at 11.0 µM 21% | [7]; at 1.2 µM -4% | [7]; at 3.7 µM -8% | [7]; at 11.0 µM 2%
active: [1]; at 33.0 µM 89% | [1]; at 100.0 µM 98% | [2]; at 33.0 µM 86% | [2]; at 100.0 µM 99% | [4]; at 33.0 µM 93% | [4]; at 100.0 µM 99% | [5]; at 33.0 µM 90% | [5]; [9] 99% | [5]; at 50.0 µM 88.5% | [5]; at 100.0 µM 97% | [6]; at 33.0 µM 91% | [6]; [9] 99% | [6]; at 50.0 µM 90.5% | [6]; at 100.0 µM 99% | [7]; at 33.0 µM 91% | [7]; at 100.0 µM 98%

Source: PubChem BioAssay (NCI)
